Records with an inconclusive call do not appear. Entries that show only a call come without a potency. Active and inactive are the calls of the source. Calls come from the whole dose curve; as a rule, active = well fitted cell-killing curve with a large enough effect in the repeat runs; inconclusive = weak or mixed curves, or effect the other way; inactive = flat fitted curve, though single readings scatter.
Experiment: cAMP Responsive Elements (CRE) small molecule agonists, cell-based qHTS assay: qHTS cell viability counter screen (AID 2060914);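 note: viability read after 3 h of compound exposure; nearly all actives have a fitted effect of over 50% in size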
Conditions: CRE-bla HEK293T viability, CellTiter-Glo luminescence, 5 h; series mostly up to 92.4 µM
Text: National Center for Advancing Translational Sciences [NCATS]
Division of Preclinical Innovation [DPI]
U.S. Environmental Protection Agency [EPA]
National Institutes of Environmental Health Sciences [NIEHS]
National Toxicology Program [NTP]
U.S. Food and Drug Administration [FDA]
CREB (cyclic-AMP Responsive Element Binding Protein) is a cellular transcription factor. It binds to certain DNA sequences called cAMP Responsive Elements (CRE) and regulates the transcription of the genes. […] This cell line can be used to find agonists/antagonists of the cyclic AMP signaling pathway. The activation of the report gene under culture conditions can be detected by fluorescence intensity. This cell line has been used to screen the Tox21 10K compound library to identify agonists that induce oxidative stress. The cytotoxicity of the Tox21 compound library against the CRE-bla cell line was tested in parallel by measuring the cell viability using CellTiter-Glo assay (Promega, Madison, WI) in the same wells.
Tox21 Assay Protocol Summary:
CRE-bla Hek 293T cells were suspended in assay medium (DMEM containing 10% dialyzed FBS, 0.1 mM NEAA, 1 mM sodium pyruvate and 25 mM HEPES) and dispensed at 2,000 cells/5 uL /well into 1536-well black wall/clear bottom plates using a Multidrop Combi (ThermoFisher Scientific, Waltham, MA) dispenser. After the assay plates were incubated at 37 C/5% CO2 for 18 hrs, 23 nL of compounds dissolved in DMSO, positive controls or DMSO only was transferred to the assay plate by a pintool workstation (Kalypsys, San Diego, CA). After the plates were incubated at 37 C/5% CO2 for 3 hrs, 1 uL of LiveBLAzer B/G FRET substrate (Invitrogen, Carlsbad, CA) was added to each well using Bioraptr Flying Reagent Dispenser (FRD, Aurora Discovery, San Diego, CA). The plates were incubated at room temperature for 2 h, then fluorescence intensities were measured using an Envision plate reader (PerkinElmer, Shelton, CT) at Excitation 405nm, Emission 460nm and 530nm. The % activity was determined from the ratio of 460nm/530nm. For cell viability readout that measures cytotoxicity, 4 uL /well of CellTiter-Glo reagent was added into the assay plates using Bioraptr FRD. After 30 min incubation at room temperature, the luminescence intensity in the assay plates was measured using a ViewLux (PerkinElmer, Shelton, CT) plate reader.
With `O=S(=O)(O)c1ccc(Cl)cc1` the Potency was “inactive”. With `Oc1ccc(C(O)CNCCCCCCNCC(O)c2ccc(O)c(O)c2)cc1O` (stereo not given) the Potency was “inactive”. For `COc1cc(N)ccc1C`, the Potency was “inactive”. With `CCCCCCCCC(C)=O` the Potency was “inactive”. For `Cc1cc(CC(=O)O)n(C)c1C(=O)c1ccc(Cl)cc1`, the Potency was “inactive”. For `Cc1cccc(C)c1OCC(=O)N[C@@H](Cc1ccccc1)[C@@H](O)C[C@H](Cc1ccccc1)NC(=O)[C@H](C(C)C)N1CCCNC1=O`, the Potency was “inactive”. For `NCCOCCN`, the Potency was “inactive”. With `CC(=O)OCC(C)OC(C)=O` (stereo not given) the Potency was “inactive”. With `COc1cccc(OC)c1` the Potency was “inactive”. For `Cc1coc2ccccc2c1=O`, the Potency was “inactive”. For `O=C1CCCCC1`, the Potency was “inactive”. With `CCCCC(CC)(CO)CO` the Potency was “inactive”. For `CC(=O)c1ccc2c(c1)[C@H](NC(=O)c1ccc(F)cc1)[C@@H](O)C(C)(C)O2`, the Potency was “inactive”. For `Cc1cccc(NC(=S)N(C)C)c1`, the Potency was “inactive”. For `CCOC(=O)c1ccc(C)cc1`, the Potency was “inactive”. In the case of `C=CCCCCCCCC`, the Potency is reported as “inactive”. With `O=C(O)CC(C(=O)O)S(=O)(=O)O` (stereo not given) the Potency was “inactive”. With `O=C(/C=C/c1ccccc1)OCCCc1ccccc1` the Potency was “inactive”. With `CCCOc1ccc(S(=O)(=O)N2CCN(CC)CC2)cc1-c1nc2c(CC)n(Cc3ccccn3)nc2c(=O)[nH]1` the Potency was “inactive”. In the case of `CC1(C)S[C@@H]2[C@H](NC(=O)C(c3ccccc3)S(=O)(=O)O)C(=O)N2[C@H]1C(=O)O` (stereo not given in full), the Potency is reported as “inactive”. In the case of `CCN[C@H]1C[C@H](C)S(=O)(=O)c2sc(S(N)(=O)=O)cc21`, the Potency is reported as “inactive”. For `O=C(NO)C1(NS(=O)(=O)c2ccc(Oc3ccc(F)cc3)cc2)CCOCC1`, the Potency was “inactive”. With `NCc1ccco1` the Potency was “inactive”. In the case of `O=C(O)C1CCC1`, the Potency is reported as “inactive”. In the case of `Clc1ccc(Nc2nnc(Cc3ccncc3)c3ccccc23)cc1`, the Potency is reported as “inactive”. For `Cc1c2oc3c(C)ccc(C(=O)N[C@@H]4C(=O)N[C@H](C(C)C)C(=O)N5CCC[C@H]5C(=O)N(C)CC(=O)N(C)[C@@H](C(C)C)C(=O)O[C@@H]4C)c3nc-2c(C(=O)N[C@@H]2C(=O)N[C@H](C(C)C)C(=O)N3CCC[C@H]3C(=O)N(C)CC(=O)N(C)[C@@H](C(C)C)C(=O)O[C@@H]2C)c(N)c1=O`, the Potency was “inactive”. For `c1c[nH]cn1`, the Potency was “inactive”. In the case of `CCCCCCCCCOC(C)=O`, the Potency is reported as “inactive”. In the case of `Cc1c(C(=O)O)cccc1[N+](=O)[O-]`, the Potency is reported as “inactive”. In the case of `O=C(O)Cc1cc(I)c(Oc2cc(I)c(O)c(I)c2)c(I)c1`, the Potency is reported as “inactive”. With `CCc1cc(Cc2cc(CC)cc(C(C)(C)C)c2O)c(O)c(C(C)(C)C)c1` the Potency was “inactive”. For `C#CC(C)(O)CC(C)C` (stereo not given), the Potency was “inactive”. In the case of `C=CCOC(=O)c1ccc(C(=O)OCC=C)c(C(=O)OCC=C)c1`, the Potency is reported as “inactive”. In the case of `C[C@@H]1CCC[C@H](C)N1`, the Potency is reported as “inactive”. In the case of `CN(C)CCC=C1c2ccccc2C=Cc2ccccc21`, the Potency is reported as “inactive”. In the case of `COc1cc(C)ccc1C(C)C`, the Potency is reported as “inactive”. For `O=Cc1ccccc1C=O`, the Potency was “inactive”. In the case of `O=C(O)CCCCCCCCC(=O)O`, the Potency is reported as “inactive”. In the case of `C/C=C1/CC2C=CC1C2` (stereo not given), the Potency is reported as “inactive”. For `O=C(O)c1cccc(N(Cc2cccnc2)c2ccc(OC(F)F)c(OC(F)F)c2)c1`, the Potency was “inactive”.
